Results reported in PubChem BioAssay AID1347076 (National Center for Advancing Translational Sciences (NCATS), 2019).
Out of some 400,000 compounds screened, about 13,000 (3.2%) were called active. Where a call stands in place of a potency, no number is given. About 18% were inconclusive and are not listed. Calls follow the shape of the dose curve; as a rule, active = well fitted cell-killing curve with a large enough effect; inconclusive = small, poorly fitted or top-dose-only effect, or effect the other way; inactive = flat fitted curve, though single readings scatter. The full list was thinned out, with actives kept by preference.

Experiment: qHTS assay for MDR1-selective chemotherapeutics: Primary screen using the drug-selected MDR subline cells KB-V1; also: nearly all actives have a fitted effect of over 60% in size
Conditions: KB-V1 MDR cells viability, CellTiter-Glo, 72 h; series mostly up to 46.1 µM
Text: A prime difficulty in effectively treating cancer is the development of cellular resistance to multiple structurally unrelated anticancer drugs, a phenomenon known as multidrug resistance (MDR). […] Numerous strategies to overcome P-gp-mediated MDR have been explored, including the design of drugs that evade recognition and efflux, and development of inhibitors to block efflux and restore drug accumulation. […] An alternative approach is to exploit resistance by identifying drugs that target MDR cells over the non-resistant parental cells from which they were selected. […] The development of MDR1-selective agents represents a new strategy for resolving multidrug resistance, as it remains a long-standing clinical challenge for cancer chemotherapy.
Our goal is to identify compounds that selectively kill P-gp-expressing MDR cells. We will identify MDR1-selective compounds by comparing toxicity of compounds in the screening library against parental, drug-naive (KB-3-1) adenocarcinoma cells as well as their drug-selected MDR sub-line (KB-V1). The differential toxicity of compounds against these two cell lines will be used to identify MDR1-selective compounds, whose cytotoxicity is potentiated, rather than diminished, by P-gp expression. This assay will be utilized to conduct a quantitative high-throughput screen (qHTS) in collaboration with the NIH Chemical Genomics Center to identify selective agents, and probe hits arising from the screen will be validated using secondary assays and characterized through a well-established follow-up research program. This screen was run against the entire NCGC library collection of about 400,000 compounds.
NIH Molecular Libraries Probe Production Network [MLPCN]
NIH Chemical Genomics Center [NCGC]
PI: Michael Gottesman, National Cancer Institute, NIH
Briefly, 5 microL of media containing either KB-V1 cells (columns 1-2, 4-48) are dispensed into Greiner white, treated solid-bottom 1536-well assay plates (media-only control is added to column 3). Compounds are then transferred via Kalypsys pin tool equipped with 1536-pin array (10 nL slotted pins, V&P Scientific, San Diego, CA). Following addition of compound, the plates are incubated at 37 degrees C for 72 hours. CellTiter-Glo (2.5 µL/well) is then added, and the plates are read in a ViewLux reader (Perkin-Elmer, clear luminescence filter, 1 second exposure, 1x binning) following a 10 minute incubation. All cells are dispensed in DMEM phenol-red free media containing 10% FBS.
Library plates were screened starting from the lowest and proceeding to the highest concentration. Vehicle-only plates, with DMSO being pin-transferred to columns 5-48, will be inserted uniformly at the beginning and the end of each library in order to monitor and record any shifts in the background, which can be affected by reagent dispensers or loss in enzyme activity over time. Screening data will be corrected, normalized, and concentration-effect relationships will be derived by using publicly-available NCGC, NCATS curve fitting algorithms (http://ncgc.nih.gov/pub/openhts).
Potency is read from the fitted curve at half-maximal effect.

Row | SMILES | Potency
1 | CCCCCn1c(=O)c(C(=O)Nc2c(C)n(C)n(-c3ccccc3)c2=O)c(O)c2ccccc21 | 2.06 µM (active)
2 | CCCCC(=O)N/N=C/c1c(O)n(CCC2=CCCCC2)c(=O)[nH]c1=O | inactive
3 | CC(C)Nc1nc(Cl)nc(NC(C)C)n1 | inactive
4 | O=C(NCC1=C(c2ccc3ccccc3c2)C[C@@H]2CC[C@H]1N2Cc1ccco1)c1cccs1 | inactive
5 | CCOC(=O)CNC(=O)N1Cc2cc(N3CCCCC3)ccc2-n2nncc2C1 | inactive
6 | CC1CCC(N(C)C2CCN(C)CC2)CC1 (stereo not drawn) | inactive
7 | Cc1ccc(C(C)C)c(OCC(=O)N2CCN(CC(=O)N3CCOCC3)CC2)c1 | inactive
8 | S=C(NCCc1ccccc1)N1Cc2cc(N3CCOCC3)ccc2-n2nncc2C1 | inactive
9 | O=C(O)/C=C/c1ccc2c(c1)OCO2 | inactive
10 | C[C@]12CCC3C(CC[C@H]4[C@H](O)[C@H](O)CC[C@]34C)C1CCC2=O (stereo partly drawn) | inactive
11 | O=[N+]([O-])c1cnc2ccc3ccccc3c2c1 | inactive
12 | O=C(O)c1cc[c]([Sb](=[O])([OH])[OH])cc1[N+](=O)[O-] | inactive
13 | O=C1NC(=O)C(Cc2ccccc2)C(=O)N1 | inactive
14 | COC(=O)C1=C(c2ccccc2OCc2ccccc2)C[C@@H]2CC[C@H]1N2C(=O)NCc1ccc(OC)cc1 | inactive
15 | Fc1ccc(C2N3CCCN23)cc1 (stereo not drawn) | inactive
16 | CC(=O)NCC1=C(c2ccc3ccccc3c2)C[C@@H]2CC[C@H]1N2Cc1ccco1 | inactive
17 | CCc1ccc(OCC(=O)N2CCN(CC(=O)Nc3ccccc3Cl)CC2)cc1 | inactive
18 | COc1ccc2c(c1)NP(=S)(c1ccccc1)N2 (stereo not drawn) | inactive
19 | COC(=O)C1=C(c2ccc(F)cc2OCc2ccccc2)C[C@@H]2CC[C@H]1N2C(=O)NCc1ccc(Cl)cc1 | inactive
20 | CCCOC(=O)C1C2c3ccccc3C(c3ccccc32)C1C(=O)O (stereo not drawn) | inactive
21 | CCCCn1c(=O)c(C(=O)Nc2ccccc2Cl)c(O)c2ccccc21 | inactive

Row | SMILES | Potency
22 | C/C(=N/O)c1ccc2ccc3ccccc3c2c1 | 3.26 µM (active)
23 | CC1(C)Cc2c(C#N)c(N3CCNCC3)nc(-c3ccco3)c2CS1 | inactive
24 | CC1([N+](=O)[O-])COP(=O)(Nc2ccc(F)cc2)OC1 (stereo not drawn) | inactive
25 | O=C(Nc1ccc(Cl)cc1C(=O)c1ccccc1)c1cc(Cl)cc(Cl)c1 | inactive
26 | C[C@]12CCC3C(CC[C@H]4[C@H](O)[C@H](O)CC[C@]34C)C1CC[C@@H]2O (stereo partly drawn) | inactive
27 | COC(=O)C1=C(c2ccc(F)cc2OCc2ccccc2)C[C@@H]2CC[C@H]1N2C(=O)NCc1ccc2[nH]ccc2c1 | inactive
28 | CC(C)(C)c1ccc(OC(=O)N2CCCCC2)cc1 | inactive
29 | COc1cccc(C(=O)N2C[C@H]3C[C@@H](C2)c2cccc(=O)n2C3)c1 | inactive
30 | COc1ccc(-n2nnnc2C(c2cccc3ccccc23)N2CCC(n3c(=O)[nH]c4ccccc43)CC2)cc1 (stereo not drawn) | inactive
31 | CCC(=NCCCO)c1c(O)n(-c2ccc(OC)cc2)c(=O)[nH]c1=O | inactive
32 | COc1ccc(NC(=O)N2Cc3ccccc3-n3nncc3C2)cc1 | inactive
33 | COc1cc(C(=O)N2Cc3ccc(Br)cc3-n3nncc3C2)cc(OC)c1OC | inactive
34 | CCCCCn1c(=O)c(C(=O)NCc2ccccn2)c(O)c2ccccc21 | 14.6 µM (active)
35 | Cc1cccc(NC(=O)OC2CN3CCC2CC3)c1 (stereo not drawn) | inactive
36 | C[C@H]1CN([C@@H](C)CO)C(=O)CCCn2nncc2CO[C@H]1CN(C)C(=O)Oc1ccccc1 | inactive
37 | CCOC(=O)CC(SP1(=S)OCC2(CCCCO2)C(C2CCCCO2)O1)C(=O)OCC (stereo not drawn) | inactive
38 | CCOC(=O)C1(c2ccccc2)CCN(CC(O)c2ccc(NC(C)=O)cc2)CC1 (stereo not drawn) | inactive
39 | C[C@]12CCCCC1=CC(=O)C1C2CC[C@@]2(C)C1C[C@@H](F)[C@@H]2O (stereo partly drawn) | inactive
40 | Oc1cc2c(cc1CN1CCN(c3ccccc3)CC1)OCO2 | inactive
41 | CN1CCN(C(=S)SCC(=O)Nc2ccc(Cl)cc2C(=O)c2ccccc2)CC1 | 5.17 µM (active)
42 | COc1ccc(C2C=C(C)Oc3c2c(=O)oc2ccccc32)cc1OC (stereo not drawn) | inactive

Row | SMILES | Potency
43 | COC(=O)C1=C(c2ccc(-c3ccccc3)c(F)c2)C[C@@H]2CC[C@H]1N2C(=O)NCc1ccc(F)cc1 | 20.6 µM (active)
44 | c1cc2c(c(NC3=NCCCS3)c1)CCCC2 | inactive
45 | c1ccc(C(CN2CCCCC2)c2ccccc2)cc1 | inactive
46 | O=C1NCN(c2ccccc2)C12CCN(C(c1cccs1)c1nnnn1C1CCCCC1)CC2 (stereo not drawn) | inactive
47 | Cc1nn(-c2ccccc2)c(C)c1NC(=O)COC(=O)Cc1ccccc1 | inactive
48 | CC(Cc1ccccc1)NC=O (stereo not drawn) | inactive
49 | O=C1NC(=O)C(CCc2ccccn2)(Cc2cccc(Cl)c2Cl)C(=O)N1c1ccc(Br)cc1 (stereo not drawn) | 7.31 µM (active)
50 | COC1=C[C@@H]2[C@@H]3Cc4ccc(OC)c(O)c4[C@]2(CCN3C)CC1=O | inactive
51 | CCC(C)(O)C(=O)OC1C(=O)OC2CC3C(C)=CC(=O)C(O)C3(C)C3C4(O)OCC23C1C(C)C4O (stereo not drawn) | 11.6 µM (active)
52 | CC(c1ccccc1)(c1ccccc1)c1ccncc1 | inactive
53 | Cc1ccc(-c2cc(C(=O)N3CCC4(CC3)OCCO4)no2)cc1 | inactive
54 | N#Cc1c(Cl)c(Cl)c(Cl)c(C#N)c1Cl | inactive
55 | COC(=O)C1=C(c2ccccc2)C[C@@H]2CC[C@H]1N2C(=O)NCc1ccco1 | inactive
56 | CC/C(=N\NC(=O)c1ccccc1O)c1c(O)n(Cc2ccccc2)c(=O)[nH]c1=O | inactive
57 | CC(C)(C)c1ccc(CN2C(=O)CN=C(c3ccccc3)c3ccccc32)cc1 | 16.4 µM (active)
58 | COC(=O)C1=C(c2ccc(OCc3ccccc3)cc2)C[C@@H]2CC[C@H]1N2C(=O)NCc1ccc(Cl)cc1 | 14.6 µM (active)
59 | O=C(N/N=C/c1c(O)n(Cc2ccccc2)c(=O)[nH]c1=O)c1ccccc1 | inactive
60 | Cc1ccc(Cn2nnnc2CN2CCC(n3nnc4ccccc43)CC2)cc1 | 5.8 µM (active)
61 | Cc1ccccc1NC(=O)COC(=O)c1cc(C)n(C2CC2)c1C | 13 µM (active)
62 | CCC(=NCc1ccco1)c1c(O)n(Cc2ccccc2)c(=O)[nH]c1=O | 3.66 µM (active)
63 | Cc1cc(C)c2c(c1)NP(=S)(c1ccccc1)N2 (stereo not drawn) | inactive
